The source of these data is PubChem BioAssay (NCI).

A short description of assay [1]: NCI Yeast Anticancer Drug Screen. Data for the rad50 strain (AID 155).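 Further: 0% = growth of vehicle-only cultures of the same strain.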 The following applies: S. cerevisiae rad50 strain growth inhibition; at 50.0 µM; active compounds read high. The essentials: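 Vehicle-treated cultures provide the reference for the growth inhibition reported for compound-exposed, repair-deficient yeast.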
The nature of assay [2]: NCI Yeast Anticancer Drug Screen. Data for the mec2-1 strain (AID 157). Conditions: S. cerevisiae mec2-1 strain, at 50.0 µM, active compounds read high. In a few lines:
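Mutant yeast (mec2-1) grown with compound; growth inhibition relative to vehicle control reported.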

Assay [3] is described as follows: NCI Yeast Anticancer Drug Screen. Data for the sgs1 mgt1 strain (AID 161).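 Further: 0% = growth of cultures given vehicle only.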 The following applies: S. cerevisiae sgs1 mgt1 strain, at 50.0 µM, active compounds read high. The essentials: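 This yeast growth screen uses a strain with defined DNA-repair lesions; compound-treated growth is compared with vehicle-treated growth.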
Assay [4] can be described thus: NCI Yeast Anticancer Drug Screen. Data for the cln2 rad14 strain (AID 165).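 Further: 0% = growth equal to vehicle treated cultures.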 The following applies: S. cerevisiae cln2 rad14 strain, at 50.0 µM, active compounds read high. The essentials:
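Readout is yeast growth inhibition versus vehicle-treated controls, using a strain with cln2 and rad14 alterations exposed to compound.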

Assay [5] is described as follows: NCI Yeast Anticancer Drug Screen. Data for the mlh1 rad18 strain (AID 175). Conditions: S. cerevisiae mlh1 rad18 strain growth inhibition; at 50.0 µM; active compounds read high. In a few lines:
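Genetically defined yeast (DNA repair-deficient) exposed to compounds; growth inhibition determined relative to vehicle.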

Assay [6] is described as follows: NCI Yeast Anticancer Drug Screen. Data for the bub3 strain (AID 167). Conditions: S. cerevisiae bub3 mutant strain, at 50.0 µM, active compounds read high. In a few lines: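 Mutant yeast screening strain plus compound; vehicle-treated cultures serve as the 0% inhibition reference.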

The structures appear in SMILES notation. This is part of a sample that, as a whole, favours compounds with a hit. Of some 79,000 tested, about 15% had one in any assay. A number with no mark means an inactive call. Activity calls are given as the source filed them. No stated cut-off is given here; in the data, active means growth inhibition above about 70%; inactive means the rest.

Take `Brc1cnc2ccccc2c1`: the growth inhibition in assay [1] was 12.8%; in assay [2], 9.05%; in assay [3] it was 26.7%; in assay [4], -7.65%; in assay [5] it was 22.2%.

Consider `NC(=S)N/N=C/c1ccc(N)cc1`, for which the growth inhibition in assay [1] is 7.2%; in assay [2] it was -2.35%; in assay [3], 0.9%; in assay [4] it was -1.35%; in assay [5], 7.5%.

Consider `S=C1CCCCCN1`, for which the growth inhibition in assay [1] is 47.6%; in assay [2], 17.8%; in assay [3] it was 42.6%; in assay [4] it was 9.95%; in assay [6] it was 30.4%; in assay [5], 30.8%.

Turning to `O=C(c1ccc(Cl)cc1)c1ccccc1Cl`, the growth inhibition in assay [1] is 37.9%; in assay [2] it was -8.3%; in assay [3], 41.3%; in assay [4], -41.1%; in assay [5] it was 19%.

`O=[N+]([O-])c1ccc(-c2ncc(-c3ccc(Br)cc3)o2)cc1`: the growth inhibition was -0.1% in assay [1]; -3.3% in assay [2]; 21.9% in assay [3]; 11.6% in assay [4]; 3.45% in assay [5].

With `CN(C)c1ccc2oc(=O)c3ccccc3c2c1`, the growth inhibition in assay [1] was 6.05%; in assay [2], 7.55%; in assay [3], 1.55%; in assay [4], -2%; in assay [5], -33%.

As for `CCCCCCCCOC(=O)c1ccccn1`, the growth inhibition in assay [1] is -6.75%; in assay [2] it was 0.3%; in assay [3], -8.05%; in assay [4] it was -59%; in assay [5], -3.2%.

With `N#CCCc1ccc(O)cc1`, the growth inhibition in assay [1] was -25.1%; in assay [2], -44.2%; in assay [3] it was -34.9%; in assay [4] it was 1.55%; in assay [6], -17.9%; in assay [5] it was -19.1%.

For the compound `CC(C)=NNc1ccc([N+](=O)[O-])cc1[N+](=O)[O-]`, the growth inhibition is 35.1% in assay [1]; 12.8% in assay [2]; 8.3% in assay [3]; 25.4% in assay [4]; 44.3% in assay [5].

Consider `CC(=O)OCCC(C)CCC=C(C)C` (centres undefined), for which the growth inhibition is 14.7% in assay [1]; 19.1% in assay [2]; -19.9% in assay [3]; -18.1% in assay [4]; 2.4% in assay [5].

For `CC1(c2ccccc2)NC(=O)NC1=O` (centres undefined), the growth inhibition is 26.7% in assay [1]; -8.85% in assay [2]; 0.8% in assay [3]; -1.3% in assay [4]; 23.9% in assay [5].

On to `Oc1ccc(Cc2ccccc2)c2cccnc12`, for which the growth inhibition in assay [1] was -27.7%; in assay [2], -8.6%; in assay [3] it was -12.7%; in assay [4] it was -19.4%; in assay [5], 34.6%.

Take `O=C(OCC(O)C1OC(c2ccccc2)OC(COC(=O)c2ccccc2)C1O)c1ccccc1` (centres undefined): the growth inhibition in assay [1] is 5.85%; in assay [2], 4.85%; in assay [3] it was 13.6%; in assay [4], 16.6%; in assay [6] it was 1%; in assay [5] it was 11.9%.

Take `CCc1ccc(/C(C#N)=C/C=C/c2ccccc2)cc1`: the growth inhibition in assay [1] was 8.9%; in assay [2], -12.2%; in assay [3], 20.6%; in assay [4] it was -2.9%; in assay [6], 38%; in assay [5], 14.7%.

With `CCOc1ccc(/C=C/C(=O)c2ccccc2)cc1`, the growth inhibition was -9.9% in assay [1]; -15.9% in assay [2]; 24.6% in assay [3]; -20.1% in assay [4]; 22.4% in assay [6]; -19.6% in assay [5].

Take `OCCN(CCO)C(=S)S`: the growth inhibition is 2.15% in assay [1]; -5.75% in assay [2]; 1.1% in assay [3]; -1.8% in assay [4]; -0.85% in assay [5].

As to `O=C1OC(=O)C2C1C1(Cl)C(Cl)=C(Cl)C2(Cl)C2C(=O)OC(=O)C21` (centres undefined), the growth inhibition in assay [1] is 2.45%; in assay [2] it was 12.4%; in assay [3], 17.9%; in assay [4], -9.45%; in assay [6] it was 25.3%; in assay [5] it was -1.75%.

Turning to `c1c(-c2cc(C3CC3)[nH]n2)n[nH]c1C1CC1`, the growth inhibition in assay [1] is -62%; in assay [2] it was -0.25%; in assay [3], -17.6%; in assay [4], -16.4%; in assay [5], 2.35%.

For `Nc1nc(OCc2ccccc2)c2[nH]cnc2n1`, the growth inhibition in assay [1] is -15.3%; in assay [2], -0.15%; in assay [3] it was -48.1%; in assay [4], -29.2%; in assay [5], -42.5%.

On to `COc1cc(CCN=Cc2ccccc2O)c([N+](=O)[O-])cc1OC`, for which the growth inhibition in assay [1] was -3.6%; in assay [2] it was -10.5%; in assay [3], 16.1%; in assay [4], 11.7%; in assay [5], -2.35%.

For `CC(=O)c1ccc(C(C)(C)C)cc1`, the growth inhibition in assay [1] is -2.35%; in assay [2] it was -5.2%; in assay [3], -12.9%; in assay [4] it was 12.1%; in assay [6], 2.5%; in assay [5], 15%.

In the case of `Cc1cc(N)ccc1-c1ccc(N)cc1C`, the growth inhibition in assay [1] is -3%; in assay [2], -6.45%; in assay [3], 4.45%; in assay [4], -39%; in assay [6], -23.1%; in assay [5] it was 37.8%.

On to `O=C(CC(=O)c1ccccc1O)c1ccccc1`, for which the growth inhibition in assay [1] was 31.4%; in assay [2], 43.1%; in assay [3], 34.4%; in assay [4], 40.5%; in assay [6] it was 62.6%; in assay [5], 39.9%.

On to `CCC(C)(C)C1CCC(O)CC1` (centres undefined), for which the growth inhibition was 10.2% in assay [1]; 6.6% in assay [2]; 12.7% in assay [3]; -53.5% in assay [4]; 1.5% in assay [5].

For `CCCCC1C(=O)N(c2ccccc2)N(c2ccccc2)C1=O`, the growth inhibition was -5.2% in assay [1]; -10.6% in assay [2]; -2.65% in assay [3]; -5.75% in assay [4]; -4.2% in assay [6]; -19.1% in assay [5].

For the compound `CCOC(=O)Nc1nn[nH]n1`, the growth inhibition in assay [1] was 7.75%; in assay [2] it was 1.35%; in assay [3] it was 32%; in assay [4] it was 4.15%; in assay [5], 3.65%.

Regarding `COc1ccc(C2OC(N)=C(O)C2=O)cc1OC` (centres undefined), the growth inhibition in assay [1] was -4.25%; in assay [2] it was -23.1%; in assay [3], -14.4%; in assay [4], 11.2%; in assay [5], -31.9%.

Turning to `OCc1ccc(-c2ccc(-c3ccc(CO)s3)o2)s1`, the growth inhibition in assay [1] was 31.1%; in assay [2] it was 3.55%; in assay [3], 39.9%; in assay [4], 31.9%; in assay [6] it was 25.3%; in assay [5], 90.7% (active).

On to `COc1cccc(/C=N/NC(=S)NC2CC3CCC2C3)c1O` (centres undefined), for which the growth inhibition was -21.6% in assay [1]; -33.1% in assay [2]; -3.4% in assay [3]; -9.9% in assay [4]; -3.5% in assay [5].

On to `Cc1cc(Cc2cc(C)c(N)cc2N)c(N)cc1N`, for which the growth inhibition in assay [1] is -1.6%; in assay [2], -49.4%; in assay [3], -23.9%; in assay [6] it was -2.25%; in assay [5], 15.9%.

As to `CC(C)NC(=O)OCc1c(COC(=O)NC(C)C)c(-c2ccc(Cl)c(Cl)c2)n2c1SCC2`, the growth inhibition in assay [1] is 33.9%; in assay [2] it was -7.95%; in assay [3] it was 15.9%; in assay [6], 2.9%; in assay [5] it was 52.9%.

On to `O=[N+]([O-])c1ccccc1S(=O)c1ccccc1[N+](=O)[O-]`, for which the growth inhibition in assay [1] is 16.1%; in assay [2] it was 21.6%; in assay [3], 34.3%; in assay [6], 39.2%; in assay [5], 14.7%.

Regarding `CO[C@H]1C[C@@H]2CC[C@@H](C)[C@@](O)(O2)C(=O)C(=O)N2CCCC[C@H]2C(=O)O[C@H]([C@H](C)C[C@@H]2CC[C@@H](O)[C@H](OC)C2)CC(=O)[C@H](C)C=C(C)[C@@H](O)[C@@H](OC)C(=O)[C@H](C)C[C@H](C)/C=C/C=C/C=C1C`, the growth inhibition was 88.8% (active) in assay [1]; 91.2% (active) in assay [2]; 89.8% (active) in assay [3]; 89.1% (active) in assay [6]; 89.4% (active) in assay [5].

Turning to `Cc1cccc(CO)c1`, the growth inhibition in assay [1] is 14.3%; in assay [2], -28.6%; in assay [3], -25.1%; in assay [6], -18.4%; in assay [5], -22.1%.

As for `CCOc1ccccc1/C=N/Nc1nc2ccccc2o1`, the growth inhibition is 30.6% in assay [1]; 0.4% in assay [2]; -2.8% in assay [3]; -23.8% in assay [4]; 33.6% in assay [5].

Take `COc1cccc(COC(=O)Nc2ccccc2)c1OC`: the growth inhibition in assay [1] was 29.9%; in assay [2] it was 21.4%; in assay [3], 29.7%; in assay [6] it was 42.5%.

As for `Cc1ccc(CCCC(=O)O)c(C)c1`, the growth inhibition is 6.5% in assay [1], -0.25% in assay [2], 22.1% in assay [3] and 28.9% in assay [6].

On to `O=C(/C(=N/O)c1ccccc1)c1ccccc1`, for which the growth inhibition was 7.4% in assay [1]; -21.6% in assay [2]; 1.35% in assay [3]; 4.85% in assay [6]; 12.2% in assay [5].
